# Data: publication PMC7862700, “An all-to-all approach to the identification of sequence-specific readers for epigenetic DNA modifications on cytosine”
# Key:
# Assay in all cases: DAPPL (digital affinity profiling via proximity ligation, sequencing); 10 mM Tris-HCl pH 7.5, 50 mM NaCl, 1 mM DTT, 4% glycerol, room temperature, 30 min; GST-TFs on glutathione beads, 16-mer random dsDNA library, 0.1% formaldehyde crosslink after washing; high values mean tight binding
# [1] = biological target: T1, FEV (Homo sapiens, UniProt Q99581 1-238); details: protein: recombinant; tags: N-terminal GST; dsDNA, one strand shown
# T1 sequence: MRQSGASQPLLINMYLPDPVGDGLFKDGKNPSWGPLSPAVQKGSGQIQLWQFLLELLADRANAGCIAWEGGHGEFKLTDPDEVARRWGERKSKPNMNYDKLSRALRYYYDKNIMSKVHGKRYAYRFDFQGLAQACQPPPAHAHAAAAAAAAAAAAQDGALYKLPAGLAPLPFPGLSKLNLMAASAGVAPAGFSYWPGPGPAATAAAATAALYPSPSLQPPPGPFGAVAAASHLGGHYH
# Procedure, shortened: (§1)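 Human transcription factors carrying a GST fusion were produced in yeast, bound to glutathione beads, tagged with DNA barcodes and pooled together with a tag-only sample. Each pool was held with 200 nmole of a random double-stranded 16-mer DNA library in Tris/NaCl/DTT/glycerol buffer for 30 min at room temperature, then washed, crosslinked in 0.1% formaldehyde, proximity-ligated with BsaI/T4 ligase (1 h, 37 °C), PCR-amplified and sequenced on an Illumina NextSeq500. Binding signal is the read frequency of each hexamer for a given factor divided by its frequency in the tag-only sample.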
# [2] = biological target: ETV5 (Homo sapiens, UniProt P41161 1-510); details: protein: recombinant; tags: N-terminal GST; dsDNA, one strand shown
# Chain of ETV5 (P41161 whole entry): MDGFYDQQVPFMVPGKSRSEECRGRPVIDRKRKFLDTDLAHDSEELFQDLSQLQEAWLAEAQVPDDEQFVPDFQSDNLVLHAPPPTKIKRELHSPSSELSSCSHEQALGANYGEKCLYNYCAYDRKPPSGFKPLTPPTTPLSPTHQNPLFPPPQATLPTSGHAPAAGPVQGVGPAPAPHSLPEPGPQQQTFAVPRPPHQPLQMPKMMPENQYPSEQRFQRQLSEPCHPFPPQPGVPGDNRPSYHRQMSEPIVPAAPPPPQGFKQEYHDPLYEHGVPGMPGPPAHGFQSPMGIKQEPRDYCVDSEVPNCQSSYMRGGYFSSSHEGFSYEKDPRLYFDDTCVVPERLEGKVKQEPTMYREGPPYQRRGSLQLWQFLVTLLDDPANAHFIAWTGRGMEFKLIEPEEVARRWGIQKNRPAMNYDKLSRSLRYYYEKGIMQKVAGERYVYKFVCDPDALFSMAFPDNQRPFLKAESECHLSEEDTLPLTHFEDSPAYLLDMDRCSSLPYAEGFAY
# Procedure, shortened: as §1
# [3] = biological target: HSF1 (Homo sapiens, UniProt Q00613 1-529); details: protein: recombinant; tags: N-terminal GST; chain copies: 3; dsDNA, one strand shown
# Chain of HSF1 (Q00613 whole entry): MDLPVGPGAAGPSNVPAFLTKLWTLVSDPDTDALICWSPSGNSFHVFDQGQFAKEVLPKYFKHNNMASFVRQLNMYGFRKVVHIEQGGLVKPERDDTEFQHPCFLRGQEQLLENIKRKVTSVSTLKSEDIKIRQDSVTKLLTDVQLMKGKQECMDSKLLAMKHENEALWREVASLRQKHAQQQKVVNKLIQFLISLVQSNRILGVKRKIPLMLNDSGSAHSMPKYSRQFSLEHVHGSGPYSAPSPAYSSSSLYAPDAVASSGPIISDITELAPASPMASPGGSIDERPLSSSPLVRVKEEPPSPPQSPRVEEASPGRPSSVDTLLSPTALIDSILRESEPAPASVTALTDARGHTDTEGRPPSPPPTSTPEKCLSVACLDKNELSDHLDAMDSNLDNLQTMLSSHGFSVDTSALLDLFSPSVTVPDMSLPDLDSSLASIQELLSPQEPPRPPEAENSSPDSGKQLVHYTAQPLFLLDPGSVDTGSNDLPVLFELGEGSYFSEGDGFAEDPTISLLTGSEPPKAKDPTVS
# Procedure, shortened: as §1
# [4] = biological target: T2, SPIC (Homo sapiens, UniProt Q8N5J4 1-248); details: protein: recombinant; tags: N-terminal GST; dsDNA, one strand shown
# T2 sequence: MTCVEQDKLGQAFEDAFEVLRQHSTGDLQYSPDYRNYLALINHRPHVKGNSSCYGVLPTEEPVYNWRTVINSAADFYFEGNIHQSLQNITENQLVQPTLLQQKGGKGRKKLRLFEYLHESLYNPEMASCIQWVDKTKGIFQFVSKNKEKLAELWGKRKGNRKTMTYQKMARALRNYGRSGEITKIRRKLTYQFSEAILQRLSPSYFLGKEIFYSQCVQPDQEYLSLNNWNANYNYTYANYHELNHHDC
# Procedure, shortened: as §1
# [5] = biological target: ELF4 (Homo sapiens, UniProt Q99607 1-663); details: protein: recombinant; tags: N-terminal GST; dsDNA, one strand shown
# Chain of ELF4 (Q99607 whole entry): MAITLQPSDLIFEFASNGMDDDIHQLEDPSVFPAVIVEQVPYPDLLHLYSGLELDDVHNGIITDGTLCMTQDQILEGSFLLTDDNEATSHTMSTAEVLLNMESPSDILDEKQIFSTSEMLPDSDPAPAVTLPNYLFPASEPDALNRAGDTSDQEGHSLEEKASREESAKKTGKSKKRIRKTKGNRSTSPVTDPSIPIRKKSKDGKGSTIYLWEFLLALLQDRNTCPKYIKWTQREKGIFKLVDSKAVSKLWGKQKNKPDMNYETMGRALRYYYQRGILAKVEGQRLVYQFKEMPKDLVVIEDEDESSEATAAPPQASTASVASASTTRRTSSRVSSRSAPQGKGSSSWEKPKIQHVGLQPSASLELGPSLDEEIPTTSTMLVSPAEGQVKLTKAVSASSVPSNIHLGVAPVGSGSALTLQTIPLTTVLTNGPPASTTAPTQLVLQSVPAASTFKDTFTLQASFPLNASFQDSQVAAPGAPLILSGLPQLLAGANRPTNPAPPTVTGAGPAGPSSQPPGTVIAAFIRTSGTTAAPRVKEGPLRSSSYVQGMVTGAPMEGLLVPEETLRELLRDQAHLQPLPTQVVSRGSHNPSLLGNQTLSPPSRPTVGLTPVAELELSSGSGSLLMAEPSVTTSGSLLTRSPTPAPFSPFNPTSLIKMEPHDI
# Procedure, shortened: as §1
# [6] = biological target: T3, ELK4 (Homo sapiens, UniProt P28324-2 1-405); details: protein: recombinant; tags: N-terminal GST; dsDNA, one strand shown
# T3 sequence: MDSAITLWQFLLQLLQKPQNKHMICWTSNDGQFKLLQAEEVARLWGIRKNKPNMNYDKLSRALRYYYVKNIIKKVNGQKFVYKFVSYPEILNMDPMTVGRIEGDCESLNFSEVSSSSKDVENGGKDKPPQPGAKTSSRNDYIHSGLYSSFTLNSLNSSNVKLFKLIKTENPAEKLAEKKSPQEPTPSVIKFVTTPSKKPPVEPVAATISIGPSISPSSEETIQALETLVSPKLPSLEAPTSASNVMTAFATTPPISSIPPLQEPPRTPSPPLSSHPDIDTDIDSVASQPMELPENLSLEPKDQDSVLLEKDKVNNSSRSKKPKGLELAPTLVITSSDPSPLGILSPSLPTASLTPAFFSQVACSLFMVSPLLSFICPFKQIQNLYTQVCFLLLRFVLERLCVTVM
# Procedure, shortened: as §1
# [7] = biological target: T4, ETV2 (Homo sapiens, UniProt O00321 1-342); details: protein: recombinant; tags: N-terminal GST; dsDNA, one strand shown
# T4 sequence: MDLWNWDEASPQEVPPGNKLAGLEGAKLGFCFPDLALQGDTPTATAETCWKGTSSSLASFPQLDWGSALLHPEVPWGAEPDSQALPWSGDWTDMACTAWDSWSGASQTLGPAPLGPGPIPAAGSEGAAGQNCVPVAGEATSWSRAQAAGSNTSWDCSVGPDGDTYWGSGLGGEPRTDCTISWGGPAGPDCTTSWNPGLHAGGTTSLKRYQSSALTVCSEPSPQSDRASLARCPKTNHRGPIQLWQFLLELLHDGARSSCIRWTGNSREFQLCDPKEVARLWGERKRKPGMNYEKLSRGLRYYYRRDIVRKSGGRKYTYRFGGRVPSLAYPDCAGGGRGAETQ
# Procedure, shortened: as §1
# [8] = biological target: T5, ELF3 (Homo sapiens, UniProt P78545 1-371); details: protein: recombinant; tags: N-terminal GST; dsDNA, one strand shown
# T5 sequence: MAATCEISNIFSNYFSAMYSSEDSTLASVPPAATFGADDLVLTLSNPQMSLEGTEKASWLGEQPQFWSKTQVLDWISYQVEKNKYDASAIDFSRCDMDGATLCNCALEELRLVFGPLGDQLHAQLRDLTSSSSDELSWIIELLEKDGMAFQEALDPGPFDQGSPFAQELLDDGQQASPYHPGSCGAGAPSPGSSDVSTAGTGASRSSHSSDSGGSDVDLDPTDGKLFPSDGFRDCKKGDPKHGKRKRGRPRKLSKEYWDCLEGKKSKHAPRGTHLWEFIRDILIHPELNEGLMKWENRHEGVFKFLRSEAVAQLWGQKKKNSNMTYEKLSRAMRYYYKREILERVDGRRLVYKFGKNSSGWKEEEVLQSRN
# Procedure, shortened: as §1
# [9] = biological target: CRX (Homo sapiens, UniProt O43186 1-299); details: protein: recombinant; tags: N-terminal GST; dsDNA, one strand shown
# Chain of CRX (O43186 whole entry): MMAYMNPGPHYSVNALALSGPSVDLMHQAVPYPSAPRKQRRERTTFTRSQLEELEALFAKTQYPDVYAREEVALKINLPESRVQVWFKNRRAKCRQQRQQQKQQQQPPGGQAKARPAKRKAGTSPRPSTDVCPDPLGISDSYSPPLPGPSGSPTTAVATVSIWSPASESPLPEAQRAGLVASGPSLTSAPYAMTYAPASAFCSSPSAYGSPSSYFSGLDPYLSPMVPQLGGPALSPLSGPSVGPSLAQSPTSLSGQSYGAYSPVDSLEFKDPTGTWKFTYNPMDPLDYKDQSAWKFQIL
# Procedure, shortened: as §1
# [10] = biological target: ETV1 (Homo sapiens, UniProt P50549 1-477); details: protein: recombinant; tags: N-terminal GST; dsDNA, one strand shown
# Chain of ETV1 (P50549 whole entry): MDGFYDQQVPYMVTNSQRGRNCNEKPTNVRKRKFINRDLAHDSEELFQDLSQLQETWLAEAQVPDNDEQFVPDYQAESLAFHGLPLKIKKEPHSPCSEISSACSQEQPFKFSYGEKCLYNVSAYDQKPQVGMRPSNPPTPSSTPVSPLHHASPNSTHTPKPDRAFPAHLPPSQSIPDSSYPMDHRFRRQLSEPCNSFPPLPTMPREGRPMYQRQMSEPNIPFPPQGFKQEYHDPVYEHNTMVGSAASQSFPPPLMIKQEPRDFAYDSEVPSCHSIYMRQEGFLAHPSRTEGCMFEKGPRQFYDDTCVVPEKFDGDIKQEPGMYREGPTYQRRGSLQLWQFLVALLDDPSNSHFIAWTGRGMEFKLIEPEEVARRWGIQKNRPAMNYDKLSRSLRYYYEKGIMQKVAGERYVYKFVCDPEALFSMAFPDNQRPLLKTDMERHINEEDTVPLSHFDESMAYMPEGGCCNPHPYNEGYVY
# Procedure, shortened: as §1
# [11] = biological target: T6, ERF (Homo sapiens, UniProt P50548 1-548); details: protein: recombinant; tags: N-terminal GST; dsDNA, one strand shown
# T6 sequence: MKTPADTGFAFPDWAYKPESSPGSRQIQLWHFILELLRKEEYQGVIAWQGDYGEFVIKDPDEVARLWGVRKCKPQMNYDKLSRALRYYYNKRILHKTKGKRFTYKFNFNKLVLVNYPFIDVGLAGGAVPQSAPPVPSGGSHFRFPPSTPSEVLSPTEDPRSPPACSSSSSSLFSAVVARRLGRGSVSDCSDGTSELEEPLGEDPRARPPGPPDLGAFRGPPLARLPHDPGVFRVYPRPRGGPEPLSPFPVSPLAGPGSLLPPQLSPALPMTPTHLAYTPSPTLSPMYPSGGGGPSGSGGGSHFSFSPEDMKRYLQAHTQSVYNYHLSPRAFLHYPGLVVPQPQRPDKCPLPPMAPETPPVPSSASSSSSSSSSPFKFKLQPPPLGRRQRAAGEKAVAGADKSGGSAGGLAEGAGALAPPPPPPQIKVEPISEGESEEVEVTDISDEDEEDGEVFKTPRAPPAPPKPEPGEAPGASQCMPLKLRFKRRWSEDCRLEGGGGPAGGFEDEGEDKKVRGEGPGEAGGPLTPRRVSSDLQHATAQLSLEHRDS
# Procedure, shortened: as §1
# [12] = biological target: T7, ETV3L (Homo sapiens, UniProt Q6ZN32 1-361); details: protein: recombinant; tags: N-terminal GST; dsDNA, one strand shown
# T7 sequence: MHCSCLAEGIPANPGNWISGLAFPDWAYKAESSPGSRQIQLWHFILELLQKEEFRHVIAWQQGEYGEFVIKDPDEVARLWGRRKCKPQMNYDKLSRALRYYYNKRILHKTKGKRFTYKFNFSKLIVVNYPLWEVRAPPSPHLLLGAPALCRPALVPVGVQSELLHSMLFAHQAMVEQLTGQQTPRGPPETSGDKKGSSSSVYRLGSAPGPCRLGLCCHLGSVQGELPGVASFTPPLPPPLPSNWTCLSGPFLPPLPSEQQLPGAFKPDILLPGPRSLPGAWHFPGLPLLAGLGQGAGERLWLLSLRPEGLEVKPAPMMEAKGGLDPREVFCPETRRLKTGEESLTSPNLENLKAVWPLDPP
# Procedure, shortened: as §1
# [13] = biological target: T8, ETS2 (Homo sapiens, UniProt P15036 1-469); details: protein: recombinant; tags: N-terminal GST; dsDNA, one strand shown
# T8 sequence: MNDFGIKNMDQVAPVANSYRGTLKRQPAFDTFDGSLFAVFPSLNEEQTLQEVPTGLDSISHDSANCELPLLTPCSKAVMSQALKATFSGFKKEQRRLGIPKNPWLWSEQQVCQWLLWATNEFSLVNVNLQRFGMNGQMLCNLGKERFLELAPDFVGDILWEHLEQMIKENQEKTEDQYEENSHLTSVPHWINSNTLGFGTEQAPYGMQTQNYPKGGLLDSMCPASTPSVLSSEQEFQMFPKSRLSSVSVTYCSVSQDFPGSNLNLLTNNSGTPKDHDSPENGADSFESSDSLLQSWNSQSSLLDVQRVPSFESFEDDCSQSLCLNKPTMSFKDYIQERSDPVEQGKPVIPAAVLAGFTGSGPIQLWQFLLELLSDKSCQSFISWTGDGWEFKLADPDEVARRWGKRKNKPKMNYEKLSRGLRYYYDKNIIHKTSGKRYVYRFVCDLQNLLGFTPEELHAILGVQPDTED
# Procedure, shortened: as §1
# [14] = biological target: T9, SPDEF (Homo sapiens, UniProt O95238 1-335); details: protein: recombinant; tags: N-terminal GST; dsDNA, one strand shown
# T9 sequence: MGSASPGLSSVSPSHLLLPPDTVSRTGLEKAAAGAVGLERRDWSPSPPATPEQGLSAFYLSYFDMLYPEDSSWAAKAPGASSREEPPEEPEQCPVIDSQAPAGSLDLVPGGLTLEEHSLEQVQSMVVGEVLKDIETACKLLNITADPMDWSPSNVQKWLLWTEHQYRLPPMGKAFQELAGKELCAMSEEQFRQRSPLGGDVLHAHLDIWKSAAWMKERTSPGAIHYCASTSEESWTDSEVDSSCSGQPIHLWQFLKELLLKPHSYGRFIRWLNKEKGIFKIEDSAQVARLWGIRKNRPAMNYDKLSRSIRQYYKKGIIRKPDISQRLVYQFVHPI
# Procedure, shortened: as §1
# [15] = biological target: T10, ETV7 (Homo sapiens, UniProt Q9Y603 1-341); details: protein: recombinant; tags: N-terminal GST; dsDNA, one strand shown
# T10 sequence: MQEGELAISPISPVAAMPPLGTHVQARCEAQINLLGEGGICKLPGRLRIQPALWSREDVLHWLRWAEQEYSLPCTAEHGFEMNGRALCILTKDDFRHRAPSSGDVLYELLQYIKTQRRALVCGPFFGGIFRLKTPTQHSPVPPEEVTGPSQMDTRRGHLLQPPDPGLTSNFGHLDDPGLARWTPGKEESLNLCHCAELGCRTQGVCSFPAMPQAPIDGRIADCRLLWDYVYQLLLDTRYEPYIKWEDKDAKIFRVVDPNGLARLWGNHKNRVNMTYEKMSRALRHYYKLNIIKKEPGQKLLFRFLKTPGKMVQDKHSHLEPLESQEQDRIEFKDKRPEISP
# Procedure, shortened: as §1
# [16] = biological target: T11, ELF5 (Homo sapiens, UniProt Q9UKW6-2 1-255); details: protein: recombinant; tags: N-terminal GST; dsDNA, one strand shown
# T11 sequence: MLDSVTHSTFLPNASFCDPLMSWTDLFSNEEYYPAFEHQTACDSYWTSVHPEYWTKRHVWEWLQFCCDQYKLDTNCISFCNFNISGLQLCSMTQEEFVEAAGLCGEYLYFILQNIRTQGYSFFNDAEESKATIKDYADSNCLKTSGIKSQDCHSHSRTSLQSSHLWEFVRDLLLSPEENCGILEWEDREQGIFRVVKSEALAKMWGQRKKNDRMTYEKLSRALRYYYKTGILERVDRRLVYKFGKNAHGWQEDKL
# Procedure, shortened: as §1
# [17] = biological target: T12, ETV3 (Homo sapiens, UniProt P41162-2 1-143); details: protein: recombinant; tags: N-terminal GST; dsDNA, one strand shown
# T12 sequence: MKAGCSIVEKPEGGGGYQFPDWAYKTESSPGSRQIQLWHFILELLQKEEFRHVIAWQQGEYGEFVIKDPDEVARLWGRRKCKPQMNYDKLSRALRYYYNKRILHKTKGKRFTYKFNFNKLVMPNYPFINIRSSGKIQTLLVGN
# Procedure, shortened: as §1
# [18] = biological target: ETV6 (Homo sapiens, UniProt P41212 1-452); details: protein: recombinant; tags: N-terminal GST; dsDNA, one strand shown
# Chain of ETV6 (P41212 whole entry): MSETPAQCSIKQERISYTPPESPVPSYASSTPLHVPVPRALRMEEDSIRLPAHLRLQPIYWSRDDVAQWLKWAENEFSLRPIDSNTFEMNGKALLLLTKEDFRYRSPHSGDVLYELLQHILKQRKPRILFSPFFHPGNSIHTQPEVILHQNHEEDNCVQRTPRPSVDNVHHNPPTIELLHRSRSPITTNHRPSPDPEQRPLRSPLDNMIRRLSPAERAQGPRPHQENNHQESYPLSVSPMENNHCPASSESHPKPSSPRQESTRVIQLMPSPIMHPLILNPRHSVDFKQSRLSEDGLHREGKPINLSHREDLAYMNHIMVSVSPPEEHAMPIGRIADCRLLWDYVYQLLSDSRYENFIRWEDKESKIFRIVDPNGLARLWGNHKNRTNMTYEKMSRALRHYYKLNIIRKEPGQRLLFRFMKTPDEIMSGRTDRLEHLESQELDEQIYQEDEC
# Procedure, shortened: as §1
sequence,measurement,setting,value
TTTCGT,binding signal,[1],"1.35 fold enrichment (6-mer frequency, TF over GST control)"
same,binding signal,[2],"1.41 fold enrichment (6-mer frequency, TF over GST control)"
same,binding signal,[3],"1.48 fold enrichment (6-mer frequency, TF over GST control)"
same,binding signal,[4],"1.36 fold enrichment (6-mer frequency, TF over GST control)"
same,binding signal,[5],"1.34 fold enrichment (6-mer frequency, TF over GST control)"
same,binding signal,[6],"1.49 fold enrichment (6-mer frequency, TF over GST control)"
same,binding signal,[7],"1.32 fold enrichment (6-mer frequency, TF over GST control)"
same,binding signal,[8],"1.33 fold enrichment (6-mer frequency, TF over GST control)"
same,binding signal,[9],"1.43 fold enrichment (6-mer frequency, TF over GST control)"
same,binding signal,[10],"1.38 fold enrichment (6-mer frequency, TF over GST control)"
same,binding signal,[11],"1.21 fold enrichment (6-mer frequency, TF over GST control)"
same,binding signal,[12],"1.46 fold enrichment (6-mer frequency, TF over GST control)"
same,binding signal,[13],"1.37 fold enrichment (6-mer frequency, TF over GST control)"
same,binding signal,[14],"1.42 fold enrichment (6-mer frequency, TF over GST control)"
same,binding signal,[15],"1.34 fold enrichment (6-mer frequency, TF over GST control)"
same,binding signal,[16],"1.33 fold enrichment (6-mer frequency, TF over GST control)"
same,binding signal,[17],"1.4 fold enrichment (6-mer frequency, TF over GST control)"
same,binding signal,[18],"1.35 fold enrichment (6-mer frequency, TF over GST control)"
